We go through 35 compounds from PubChem BioAssay (NCATS).

Records with an inconclusive call do not appear. Some structures have more than one record in an assay (separate samples or runs), and their calls can disagree. Active and inactive are the calls of the source. Unless noted, the call rests on the fitted dose curve; in most records, active means well fitted curve in the direction sought with a large enough effect; inconclusive means small, poorly fitted or top-dose-only effect, or another doubt; inactive means no such curve, though single readings can be large; an effect the other way counts as inactive or inconclusive.

The target of assay [1] is Voltage-gated inwardly rectifying potassium channel KCNH2 (Homo sapiens) (UniProt Q12809). Kind of assay: qHTS Assay for Small Molecule Inhibitors of the Human hERG Channel Activity (AID 588834).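 Further: lower thallium flux fluorescence means stronger hERG block; nearly all actives have a fitted effect of over 50% in size.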 Further: potency means the concentration at half of the fitted maximal effect. To be noted: U2OS BacMam hERG, FluxOR thallium flux fluorescence; series mostly up to 46.1 µM. The essentials:
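Blockade is seen as reduced FluxOR thallium-flux fluorescence in U2OS cells expressing hERG from a BacMam construct, in Opti-MEM with 2% FCS. Concentration-response data fitted to the Hill equation for AC50.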

The target in assay [2] is Vitamin D3 receptor (Homo sapiens) (UniProt P11473). In words: qHTS assay for small molecule antagonists of vitamin D receptor signaling (AID 588541; calls by dose curve;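 further: receptor activated by calcitriol during compound treatment; on the % scale 0 is the no-effect control and ±100 the full control effect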). As to conditions: HEK293T VDR-UAS-bla, beta-lactamase ratio, antagonist mode; series mostly up to 76.7 µM. The essentials:
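VDR-UAS-bla HEK293T cells in 2% charcoal-stripped FBS were stimulated with 1-alpha,25-dihydroxyvitamin D3 (3 nM final) plus compound for 16 h at 37 C. The beta-lactamase CCF4 readout was normalized to 50 nM agonist and DMSO, and Hill fits gave IC50.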
Background: Quantitative high-throughput screening tests each substance at several concentrations.

Assay [3] shares this target. Kind of assay: qHTS assay for small molecule agonists of vitamin D receptor signaling (AID 588543; calls by dose curve;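 further: 0% = DMSO basal and 100% = reference agonist control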). To be noted: HEK293T VDR-UAS-bla, beta-lactamase ratio, 16 h; series mostly up to 76.8 µM. The essentials: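 Measured: β-lactamase reporter activity (CCF4, 405 nm excitation, 460/530 nm emission) in HEK293T VDR-UAS-bla cells after 16 h compound exposure at 37 °C. Normalization against 50 nM 1α,25-dihydroxyvitamin D3 and DMSO; Hill-fit EC50.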

A short description of assay [4]: qHTS assay for small molecule agonists of retinoid X receptor alpha signaling (AID 588544; calls by dose curve; further: potency means the concentration at half of the fitted maximal effect). To be noted: HEK293T RXRa-UAS-bla, beta-lactamase reporter, 18 h; 530 nm emission.
The target in assay [5] is Retinoic acid receptor RXR-alpha (Homo sapiens) (UniProt P19793). The description is as above. To be noted: HEK293T RXRa-UAS-bla, beta-lactamase reporter, 18 h; series mostly up to 76.7 µM.
Chain of Retinoic acid receptor RXR-alpha (Homo sapiens) (P19793 whole entry, looked up): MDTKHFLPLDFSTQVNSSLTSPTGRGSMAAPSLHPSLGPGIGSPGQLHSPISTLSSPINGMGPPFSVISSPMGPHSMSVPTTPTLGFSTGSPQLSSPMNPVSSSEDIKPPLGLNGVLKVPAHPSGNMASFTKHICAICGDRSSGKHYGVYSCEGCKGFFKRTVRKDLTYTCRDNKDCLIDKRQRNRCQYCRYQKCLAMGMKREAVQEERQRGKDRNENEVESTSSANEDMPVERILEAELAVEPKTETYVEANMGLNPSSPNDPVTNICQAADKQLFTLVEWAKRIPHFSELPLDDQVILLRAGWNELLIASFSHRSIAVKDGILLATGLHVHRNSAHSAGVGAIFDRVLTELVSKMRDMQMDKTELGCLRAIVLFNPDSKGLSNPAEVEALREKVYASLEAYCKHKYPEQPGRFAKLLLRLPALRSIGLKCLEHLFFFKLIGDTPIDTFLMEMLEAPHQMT
The target of assay [6] is Thyroid hormone receptor beta (Homo sapiens) (UniProt P10828). Kind of assay: qHTS assay for small molecule agonists of thyroid hormone receptor beta signaling (AID 588545; calls by dose curve). To be noted: TR-UAS-bla GripTite HEK 293, beta-lactamase ratio, agonist mode, 18 h, percent of T3 response, DMSO as zero; series mostly up to 76.7 µM. A digest of the protocol:
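Agonist-mode beta-lactamase reporter assay, HEK 293 cells, 2% charcoal/dextran FBS; cells plated 4 hrs, compound 18 hrs at 37 C, CCF4 2 hrs RT. Normalized to 10 nM T3 (100%) and DMSO (0%); Hill fit gives EC50, efficacy.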

Assay [7] is described as follows: qHTS assay for small molecule antagonists of retinoid X receptor alpha signaling (AID 588546; active means well fitted inhibition curve with a large enough effect in the signal ratio, with a control signal flat, not every such curve was filed as active; the % refers to the signal ratio;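 further: cells stimulated with 9-cis-retinoic acid as agonist; on the % scale 0 is the no-effect control and ±100 the full control effect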). As to conditions: HEK293T RXRa-UAS-bla, beta-lactamase ratio, antagonist mode; measured here: W530 green channel, cytotoxicity proxy. A digest of the protocol: (§1)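 Beta-lactamase reporter inhibition, read as CCF4 fluorescence ratio (ex 405, em 460/530 nm) after 2 h at RT. HEK293T UAS-bla cells, 2500/well, were stimulated with 9-cis-RA at 500 or 100 nM final alongside test compound for 18 h at 37 C.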

For assay [8], the target named is Retinoic acid receptor RXR-alpha (Homo sapiens) (UniProt P19793). The assay is described as above. To be noted: HEK293T RXRa-UAS-bla, beta-lactamase ratio, antagonist mode. A digest of the protocol:
as §1

Assay [9] has as its target Thyroid hormone receptor beta (Homo sapiens) (UniProt P10828). In words: qHTS assay for small molecule antagonists of thyroid hormone receptor beta signaling (AID 588547; active means well fitted inhibition curve with a large enough effect in the signal ratio, with a control signal flat, not every such curve was filed as active; the % refers to the signal ratio;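 further: cells stimulated with 0.4 nM T3 agonist during compound exposure; on the % scale 0 is the no-effect control and ±100 the full control effect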). As to conditions: TR-UAS-bla HEK293, beta-lactamase ratio, antagonist mode, 18 h. The essentials: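 TR-UAS-bla GripTite HEK293 cells in 2% charcoal/dextran FBS medium; compounds 0.59 nM to 92 uM with T3 at 0.4nM final, 18 h at 37 C. Beta-lactamase read by CCF4 fluorescence (460/530 nm); Hill fits gave IC50 and efficacy.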

The target of assay [10] is Luciferin 4-monooxygenase (Photinus pyralis) (UniProt P08659). In words: Biochemical firefly luciferase enzyme assay for NPC (AID 624030).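 Further: purified P. pyralis luciferase at 10 nM with luciferin and ATP substrate; 0% = DMSO and -100% = full luciferase inhibition by PTC124 control; nearly all actives have a fitted effect of over 70% in size.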 As to conditions: purified P. pyralis luciferase, luminescence, 5 min; series mostly up to 58.6 µM. The essentials: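 Purified P. pyralis luciferase at 10 nM in 50 mM Tris Acetate (final), luminescence read within 5 minutes of enzyme addition to compounds. Activity normalised to PTC124 versus DMSO; concentration-response curves classed by r2, magnitude and activity.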
Chain of Luciferin 4-monooxygenase (Photinus pyralis) (P08659 whole entry, looked up): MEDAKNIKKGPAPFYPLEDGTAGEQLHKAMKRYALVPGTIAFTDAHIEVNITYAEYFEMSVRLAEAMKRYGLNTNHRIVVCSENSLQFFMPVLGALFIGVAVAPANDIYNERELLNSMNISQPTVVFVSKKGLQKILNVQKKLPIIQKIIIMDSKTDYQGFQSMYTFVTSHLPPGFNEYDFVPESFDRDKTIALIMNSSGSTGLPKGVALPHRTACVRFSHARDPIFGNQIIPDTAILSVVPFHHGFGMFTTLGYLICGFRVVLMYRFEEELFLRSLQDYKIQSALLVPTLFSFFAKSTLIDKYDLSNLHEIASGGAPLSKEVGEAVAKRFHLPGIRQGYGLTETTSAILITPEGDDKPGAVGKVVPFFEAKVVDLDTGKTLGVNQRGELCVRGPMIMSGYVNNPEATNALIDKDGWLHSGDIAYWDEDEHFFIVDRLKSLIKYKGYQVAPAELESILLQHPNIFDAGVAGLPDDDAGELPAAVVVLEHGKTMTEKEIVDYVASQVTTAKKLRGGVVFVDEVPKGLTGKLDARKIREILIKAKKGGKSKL

Assay [11] can be described thus: S16 Schwann cell viability assay (CellTiter-Glo assay) (AID 624031).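 Further: plate controls were DMSO-treated cells for no effect and cell-free wells for full effect; nearly all actives have a fitted effect of over 70% in size.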 As to conditions: S16 rat Schwann cells viability, 24 h; series mostly up to 57.5 µM. The essentials:
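Luminescent ATP read-out (CellTiter-Glo) after 24 h compound exposure of native S16 rat Schwann cells at 37 °C. Signals were normalized between cell-free wells and DMSO-treated cells, set as 0% activity.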
For orientation: ATP-based viability assays read luminescence as a measure of living cells.

Assay [12] is described as follows: S16 Schwann cell PMP22 intronic element beta-lactamase assay (AID 624044; calls by dose curve;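 further: 0% = DMSO and -100% = potassium clavulanate positive control; nearly all actives have a fitted effect of over 15% in size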). To be noted: S16 rat Schwann cells, PMP22 element beta-lactamase FRET, 24 h; series mostly up to 38.3 µM. The essentials:
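Rat S16 Schwann cells with beta-Lac driven by a PMP22 intronic element, compound-treated 24 h at 37 °C. LiveBLAzer FRET B/G read: 460 nm normalized to potassium clavulanate vs DMSO; 535 nm FRET as viability; concentration-effect curves classified.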

A short description of assay [13]: S16 Schwann cell PMP22 intronic element firefly luciferase assay (AID 624032). Further: nearly all actives have a fitted effect of over 30% in size. Further: potency means the concentration at half of the fitted maximal effect. As to conditions: S16 rat Schwann cells, PMP22 element FLuc, 24 h; series mostly up to 57.5 µM. A digest of the protocol:
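Rat S16 Schwann cells stably carrying firefly luciferase driven by a PMP22 intronic element, in 10% FBS, treated 24 h at 37 C. ONE-Glo luminescence normalized to PTC124 control and DMSO (0%); curves classed by r2, magnitude and activity.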

Chain of Voltage-gated inwardly rectifying potassium channel KCNH2 (Homo sapiens) (Q12809 whole entry, looked up): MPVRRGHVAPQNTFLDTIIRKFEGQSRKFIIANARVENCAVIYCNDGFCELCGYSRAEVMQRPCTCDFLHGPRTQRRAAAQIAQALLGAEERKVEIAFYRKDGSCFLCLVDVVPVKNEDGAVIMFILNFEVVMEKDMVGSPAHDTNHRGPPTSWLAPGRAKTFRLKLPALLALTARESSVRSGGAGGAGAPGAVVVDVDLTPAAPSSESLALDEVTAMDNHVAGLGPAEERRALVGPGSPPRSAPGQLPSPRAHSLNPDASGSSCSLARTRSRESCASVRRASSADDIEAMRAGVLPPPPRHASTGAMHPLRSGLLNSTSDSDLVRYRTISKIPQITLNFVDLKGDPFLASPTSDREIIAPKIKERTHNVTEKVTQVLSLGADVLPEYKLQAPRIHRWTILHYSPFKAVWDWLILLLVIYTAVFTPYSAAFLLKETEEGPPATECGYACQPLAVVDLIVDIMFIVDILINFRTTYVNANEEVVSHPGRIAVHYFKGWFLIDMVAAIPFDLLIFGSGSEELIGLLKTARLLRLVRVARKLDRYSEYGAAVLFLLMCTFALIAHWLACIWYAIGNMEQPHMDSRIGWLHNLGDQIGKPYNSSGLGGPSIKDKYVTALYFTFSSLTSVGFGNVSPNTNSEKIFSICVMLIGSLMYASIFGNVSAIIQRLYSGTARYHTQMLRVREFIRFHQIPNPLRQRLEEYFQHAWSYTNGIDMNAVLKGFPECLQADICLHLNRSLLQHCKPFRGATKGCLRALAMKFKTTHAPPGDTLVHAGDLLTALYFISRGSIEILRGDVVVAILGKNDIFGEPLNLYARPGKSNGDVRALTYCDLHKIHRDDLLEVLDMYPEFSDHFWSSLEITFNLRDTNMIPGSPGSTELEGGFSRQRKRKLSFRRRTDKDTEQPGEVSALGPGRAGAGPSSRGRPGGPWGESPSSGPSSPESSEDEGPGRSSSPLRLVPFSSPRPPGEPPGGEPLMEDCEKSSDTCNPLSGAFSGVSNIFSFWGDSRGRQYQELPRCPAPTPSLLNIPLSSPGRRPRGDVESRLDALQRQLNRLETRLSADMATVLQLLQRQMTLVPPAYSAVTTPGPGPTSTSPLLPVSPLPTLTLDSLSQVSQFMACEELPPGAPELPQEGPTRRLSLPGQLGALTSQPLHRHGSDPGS
Chain of Vitamin D3 receptor (Homo sapiens) (P11473 whole entry, looked up): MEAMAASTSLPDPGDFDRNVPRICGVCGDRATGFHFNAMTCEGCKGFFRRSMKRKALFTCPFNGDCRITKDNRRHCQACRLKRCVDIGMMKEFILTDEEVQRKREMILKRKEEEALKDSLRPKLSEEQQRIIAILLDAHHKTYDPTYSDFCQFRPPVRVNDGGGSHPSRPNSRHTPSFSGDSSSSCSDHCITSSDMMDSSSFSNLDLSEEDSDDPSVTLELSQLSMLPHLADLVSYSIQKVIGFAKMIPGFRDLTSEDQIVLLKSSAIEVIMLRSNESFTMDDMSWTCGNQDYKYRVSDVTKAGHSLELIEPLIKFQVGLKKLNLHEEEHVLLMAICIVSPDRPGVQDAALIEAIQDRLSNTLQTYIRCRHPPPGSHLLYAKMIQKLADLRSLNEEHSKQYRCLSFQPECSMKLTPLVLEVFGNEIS
Chain of Thyroid hormone receptor beta (Homo sapiens) (P10828 whole entry, looked up): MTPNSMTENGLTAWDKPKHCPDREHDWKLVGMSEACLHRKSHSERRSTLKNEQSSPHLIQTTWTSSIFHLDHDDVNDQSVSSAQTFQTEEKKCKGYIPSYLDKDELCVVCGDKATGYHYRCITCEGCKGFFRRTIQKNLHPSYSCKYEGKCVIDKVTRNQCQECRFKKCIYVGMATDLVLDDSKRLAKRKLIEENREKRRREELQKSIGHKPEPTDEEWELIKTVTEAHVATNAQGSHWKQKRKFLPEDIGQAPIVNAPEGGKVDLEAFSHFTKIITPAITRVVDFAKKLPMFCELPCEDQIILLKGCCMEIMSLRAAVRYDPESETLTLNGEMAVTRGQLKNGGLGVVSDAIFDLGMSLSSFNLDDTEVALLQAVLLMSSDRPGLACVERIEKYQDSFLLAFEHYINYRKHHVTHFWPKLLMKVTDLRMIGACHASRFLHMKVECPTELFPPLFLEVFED

On to `C[C@]12CC[C@H](OS(=O)(=O)O)CC1=CC[C@@H]1[C@@H]2CC[C@]2(C)C(=O)CC[C@@H]12`, for which the Potency result in [1] was “inactive”.
The same measure, in the same setting: in the case of `C[C@H]1CC[C@]2(NC1)O[C@H]1C[C@H]3[C@@H]4CC[C@H]5C[C@@H](O[C@@H]6O[C@H](CO)[C@H](O[C@@H]7O[C@H](CO)[C@@H](O)[C@H](O[C@@H]8OC[C@@H](O)[C@H](O)[C@H]8O)[C@H]7O[C@@H]7O[C@H](CO)[C@@H](O)[C@H](O)[C@H]7O)[C@H](O)[C@H]6O)CC[C@]5(C)[C@H]4CC[C@]3(C)[C@H]1[C@@H]2C` it was 15.8 µM (active); in that of `O=c1ccc2cc(O[C@@H]3O[C@H](CO)[C@@H](O)[C@H](O)[C@H]3O)c(O)cc2o1`, “inactive”; in that of `C[C@@H]([C@H](O)c1ccccc1)N(C)C`, “inactive”.
In the case of `CC(C)CC(NP(=O)(O)O[C@@H]1O[C@@H](C)[C@H](O)[C@@H](O)[C@H]1O)C(=O)NC(Cc1c[nH]c2ccccc12)C(=O)O` (some centres undefined), the Potency entry in assay [1] was “inactive”.
In the case of `C[C@]12CCC(=O)C[C@@H]1CC[C@@H]1[C@@H]2CC[C@]2(C)[C@@H](O)CC[C@@H]12`, the Potency result in [2], in assay [1], in assay [10], in [11] and in assay [12] was “inactive” each time. Besides, the outcome in [3] and in [6] was inactive. The max response in assay [4] is 21%; in assay [7], 16.7%; in assay [8] it was -6.47% (inactive). In addition, in assay [5], the Potency is 7.94 µM (active). Also, the activity change % (negative = inhibition) in assay [9] is 2.39% (inactive).
Regarding `Clc1ccc(C(Cn2ccnc2)OCc2csc3c(Cl)cccc23)c(Cl)c1` (centres undefined), the Potency in assay [1] is 3.98 µM (active).
Consider `CCOC(=O)/C=C(C)/C=C/C[C@@H](C)CCCC(C)C`, for which the Potency result in [1] was “inactive”.
As to `CCNCC(O)c1cccc(O)c1` (centres undefined), in assay [1], the Potency entry is “inactive”.
`CCCC(C)C1(CC)C(=O)NC(=O)NC1=O` (centres undefined): the Potency entry in assay [1], in [10] and in assay [11] was “inactive” in each case.
`Cn1sc(Cl)cc1=O`: the Potency entry in assay [1], in assay [10], in assay [11], in [13] and in [12] was “inactive” each time.
Take `CC[N+](C)(CC)CCOC(=O)C(O)(c1ccccc1)c1ccccc1`: the Potency entry in assay [1], in [10], in [11] and in assay [12] was “inactive” each time.
With `O=C(OCCN1CCCCC1)C(O)(c1ccccc1)c1ccccc1`, in [1], the Potency was 11.2 µM (active). For the same compound, the Potency entry in [10], in assay [11], in [13] and in [12] was “inactive” throughout.
Turning to `O=S(=O)(O)c1cc(O)ccc1O`, the Potency result in assay [1], in assay [10], in assay [11], in assay [13] and in [12] was “inactive” each time.
With `CN(C)[C@@H]1C(=O)C(C(N)=O)=C(O)[C@@]2(O)C(=O)C3=C(O)c4c(O)ccc(Cl)c4[C@@](C)(O)[C@H]3C[C@@H]12`, the Potency entry in [1] is “inactive”.
As to `CCCCNCC(O)c1ccc(O)cc1` (centres undefined), the Potency entry in assay [1], in assay [10] and in assay [11] was “inactive” each time.
As to `[2H]C([2H])([2H])[C@H](N)Cc1ccccc1`, the Potency entry in assay [1] is “inactive”.
For the compound `O=C1C[C@@H]2OCC=C3CN4CC[C@]56c7ccccc7N1[C@H]5[C@H]2[C@H]3C[C@H]46` (tested in a mixture with another compound), the Potency in [1] is 25.1 µM (active) and inactive.
Take `CC(=O)OO`: the Potency entry in assay [1], in [10], in assay [11] and in [13] was “inactive” throughout.
As for `C=CC[C@]1(O)CC[C@H]2[C@@H]3CCC4=CCCC[C@@H]4[C@H]3CC[C@@]21C`, the Potency entry in assay [1] was “inactive”.
`CC1CCC(C(C)C)C(OC(=O)c2ccccc2N)C1` (centres undefined): the Potency result in assay [1], in [10], in assay [11], in [13] and in [12] was “inactive” throughout.
`CCON=O`: the Potency entry in assay [1], in [10], in assay [11], in assay [13] and in [12] was “inactive” throughout.
For the compound `CCNC1(c2cccs2)CCCCC1=O` (centres undefined), in [1], the Potency result was “inactive”.
Consider `Cc1ccccc1-n1c(C)nc2ccccc2c1=O`, for which the Potency entry in [1] and in assay [10] was “inactive” each time.
With `CCC1C(C)=NN=C(c2ccc(OC)c(OC)c2)c2cc(OC)c(OC)cc21` (centres undefined), the Potency result in assay [1], in [10], in assay [11] and in assay [12] was “inactive” in each case. In addition, in assay [13], the Potency was 7.21 µM (active).
For the compound `OC[C@@H](O)[C@H]1O[C@@H]2O[C@@H](C(Cl)(Cl)Cl)O[C@@H]2[C@H]1O`, in assay [1], the Potency entry was “inactive”.
As to `CCC(N)Cc1c[nH]c2ccccc12` (centres undefined), the Potency result in [1], in [10], in assay [11] and in assay [12] was “inactive” throughout.
With `COC(COC(N)=O)C1=C(N2CC2)C(=O)C(C)=C(N2CC2)C1=O` (centres undefined), the Potency entry in assay [1] was “inactive”.
In the case of `O=P(O)(O)C(Cl)(Cl)P(=O)(O)O`, the Potency result in assay [1], in [10], in assay [11], in assay [13] and in assay [12] was “inactive” throughout.
Consider `Clc1ccc(Cl)cc1`, for which the Potency result in [1], in assay [10], in [11], in assay [13] and in [12] was “inactive” each time.
`CC(N)Cc1ccc(O)cc1` (centres undefined): the Potency result in assay [1], in assay [10], in assay [11] and in assay [12] was “inactive” each time.
For the compound `Cc1cc(C)cc(C(=O)OC2C[C@H]3CC[C@@H](C2)N3C)c1` (some centres undefined), the Potency in assay [1] is 3.98 µM (active).
With `C=CCC1(C(C)CCC)C(=O)N=C(S)NC1=O` (centres undefined), the Potency result in assay [1], in assay [10] and in assay [11] was “inactive” each time.
With `CCC1(c2ccccc2)C(=O)NC(=O)N(C)C1=O` (centres undefined), the Potency entry in assay [1], in [10] and in assay [11] was “inactive” each time.
Take `[S]=[Sb](=[S])[S][Sb](=[S])=[S]`: the Potency result in assay [1] was “inactive”.
